Measured values from PubChem BioAssay (NCATS).
Inconclusive results are not listed. Active and inactive are the calls of the source. Calls come from the whole dose curve; as a rule, active = well fitted inhibition curve with a large enough effect; inconclusive = small, poorly fitted or top-dose-only effect; inactive = flat fitted curve, though single readings scatter.

Experiments:
Assay in all cases: qHTS profiling for inhibitors of Plasmodium falciparum proliferation (AID 504749); note: nearly all actives have a fitted effect of over 60% in size
Conditions in all cases: P. falciparum in erythrocytes, SYBR Green DNA, 72 h; series mostly up to 28.7 µM
CP297 = test system: CP297
Summary of the method: (§1)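 P. falciparum-infected erythrocytes (0.3% parasitemia, 2.5% hematocrit final) were exposed to compounds for 72 h at 37 C in 5% CO2, then lysed with SYBR Green buffer overnight at room temperature; parasite DNA fluorescence was normalized to artemisinin and DMSO controls.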

CP305 = test system: CP305
Summary of the method: as §1

CP315 = test system: CP315
Summary of the method: as §1

CP325 = test system: CP325
Summary of the method: as §1

CP329 = test system: CP329
Summary of the method: as §1

CP335 = test system: CP335
Summary of the method: as §1

DFO2036 = test system: DFO2036
Summary of the method: as §1

DIV14 = test system: DIV14
Summary of the method: as §1

DIV17 = test system: DIV17
Summary of the method: as §1

DIV30 = test system: DIV30
Summary of the method: as §1

Dd2 = test system: Dd2
Summary of the method: as §1

ECU = test system: ECU
Summary of the method: as §1

FAB9 = test system: FAB9
Summary of the method: as §1

GB4 = test system: GB4
Summary of the method: as §1

HB3 = test system: HB3
Summary of the method: as §1

ICS = test system: ICS
Summary of the method: as §1

JCK = test system: JCK
Summary of the method: as §1

N140 = test system: N140
Summary of the method: as §1

P93_24 = test system: P93_24
Summary of the method: as §1

P94_40 = test system: P94_40
Summary of the method: as §1

Measured: Potency

CO
inactive: all assays above

CCCOC(=O)c1ccccc1O
inactive: all assays above

NC(=O)C1c2ccccc2CCc2ccccc21
not listed: N140 | P93_24 | P94_40
inactive: all other assays above

ClC(Cl)Cl
inactive: all assays above

O=C(O)Cc1nn(Cc2ccc(Br)cc2F)c(=O)c2ccccc12
inactive: all assays above

CC(=O)NCCCS(=O)(=O)O
inactive: all assays above

Cc1cccc(Nc2ncccc2C(=O)O)c1C
inactive: all assays above

CCCCCCCCCCCCCCCCCC[N+](C)(C)CCC[Si](OC)(OC)OC
inactive: all assays above

O=P(O)(O)CP(=O)(O)O
not listed: P94_40
inactive: all other assays above

CC/C(=C(/CC)c1ccc(OP(=O)(O)O)cc1)c1ccc(OP(=O)(O)O)cc1
inactive: all assays above

COc1ccc(C(=O)CCC(=O)O)c2ccccc12
inactive: all assays above

O=C1N=C2SCCN2C(=O)C1Cc1ccc(Cl)cc1 (centres undefined)
inactive: all assays above

CN[C@@H]1[C@H](O[C@H]2[C@H](O[C@H]3[C@H](O)[C@@H](O)[C@H](N=C(N)N)[C@@H](O)[C@@H]3N=C(N)N)O[C@@H](C)[C@]2(O)C=O)O[C@@H](CO)[C@H](O)[C@H]1O
inactive: all assays above

O=c1[nH]c(=O)n([C@H]2C[C@H](O)[C@@H](CO)O2)cc1/C=C/Br
inactive: all assays above

NC(=O)[C@H]1O[C@@H](O)[C@H](O)[C@@H](O)[C@@H]1O
inactive: all assays above

CN1C(=O)OC(C)(C)C1=O
inactive: all assays above

Cc1ccc(S(=O)(=O)NCl)cc1
inactive: all assays above

CC1(C)S[C@@H]2[C@H](NC(=O)C3(N)CCCCC3)C(=O)N2[C@H]1C(=O)O
inactive: all assays above

CC(CNC(=O)c1cccnc1)NC(=O)c1cccnc1 (centres undefined)
inactive: all assays above

c1ccc(-n2cnnn2)cc1
inactive: all assays above

CC(C)(C)c1ccc2c(S(=O)(=O)O)c(C(C)(C)C)ccc2c1
inactive: all assays above

CCN(CC)CCOc1ccc2nc(N(C)C)sc2c1
inactive: all assays above

O[C@@H]([C@H](O)[C@H](O)CBr)[C@H](O)CBr
inactive: all assays above

COc1ccc(C(=O)c2ccc(C)cc2)c(O)c1
inactive: all assays above

CC12CCC(C[N+](C)(CCC[N+](C)(C)C)C1)C2(C)C (centres undefined)
inactive: all assays above

OC[C@H]1O[C@@H]2O[C@H]3[C@H](O)[C@@H](O)[C@@H](O[C@H]4[C@H](O)[C@@H](O)[C@@H](O[C@H]5[C@H](O)[C@@H](O)[C@@H](O[C@H]6[C@H](O)[C@@H](O)[C@@H](O[C@H]7[C@H](O)[C@@H](O)[C@@H](O[C@H]1[C@H](O)[C@H]2O)O[C@@H]7CO)O[C@@H]6CO)O[C@@H]5CO)O[C@@H]4CO)O[C@@H]3CO
inactive: all assays above

O=C(O)[C@H]1CN(C/C=C/P(=O)(O)O)CCN1
inactive: all assays above

Cc1ncc(C[n+]2csc(CCOP(=O)(O)OP(=O)(O)O)c2C)c(N)n1
inactive: all assays above

CC(C)O
inactive: all assays above

CC(C)CCC[C@@H](C)[C@H]1CC[C@H]2[C@@H]3CC[C@@H]4C[C@H](O)CC[C@]4(C)[C@H]3CC[C@]12C
inactive: all assays above

O=C(NNCNNC(=O)c1ccncc1)c1ccncc1
inactive: all assays above

CC(=O)N[C@@H]1C(O[C@H]2O[C@H](C(=O)O)C(O)[C@H](O)[C@H]2O)[C@H](O)[C@@H](CO)O[C@H]1O[C@@H]1C(C(=O)O)O[C@@H](O[C@H]2[C@H](O)[C@@H](CO)OC(O)[C@@H]2NC(C)=O)[C@H](O)[C@H]1O (some centres undefined)
inactive: all assays above

CC1=CCC2CC1C2(C)C (centres undefined)
inactive: all assays above

CCCCCCCCCCCCOCCCN
inactive: all assays above

c1ccc2ccccc2c1
inactive: all assays above

CC(=O)N=c1sc(S(N)(=O)=O)nn1C
not listed: P93_24 | P94_40
inactive: all other assays above

CNC(=O)C[C@@H](N)C(=O)N[C@@H](C(=O)N[C@@H]1C(=O)N2[C@@H]1SC(C)(C)[C@@H]2C(=O)O)c1ccc(O)cc1
inactive: all assays above

CCCCC[C@H](O)/C=C/[C@H]1[C@H](O)CC(=O)[C@@H]1C/C=C\CCCC(=O)O
inactive: all assays above

Nc1ncnc2c1ncn2[C@H]1CC[C@@H](CO)O1
inactive: all assays above

C=CC(C)(O)CC/C=C(\C)CCC=C(C)C (centres undefined)
inactive: all assays above

O=C(O)COc1ccc(CCNS(=O)(=O)c2ccccc2)s1
inactive: all assays above

O=C1NCCN1c1ncc([N+](=O)[O-])s1
inactive: all assays above

OB(O)O
inactive: all assays above

CC1(O)CCC(C(C)(C)O)CC1 (centres undefined)
inactive: all assays above

[O]=[Bi][O][Bi]=[O]
inactive: all assays above

CCCCC
inactive: all assays above

CCN(CC)C(=S)S
inactive: all assays above

CCCCCCCCCCCC(=O)OCC(O)CO (centres undefined)
inactive: all assays above

c1ccc2c(c1)OCC(CN1CCCCC1)O2 (centres undefined)
inactive: all assays above

O=S(=O)(O)CCCS(=O)(=O)O
inactive: all assays above

CC(C)Cc1ccc([C@@H](C)C(=O)NS(C)(=O)=O)cc1
inactive: all assays above

C[Si](C)(C)O[Si](C)(C)C
inactive: all assays above

Cc1nc(NS(=O)(=O)c2ccc(N)cc2)nc(C)c1Br
inactive: all assays above

OCCCNc1ccccc1
inactive: all assays above

CCCCC[C@H](O)/C=C/[C@@H]1[C@H]2C/C(=C/CCCC(=O)O)O[C@H]2C[C@H]1O
inactive: all assays above

Cc1cc(=O)c(C(=O)N[C@@H](C(=O)N[C@@H]2C(=O)N3C(C(=O)O)=C(CSc4nnnn4C)CS[C@H]23)c2ccc(O)cc2)c[nH]1
inactive: all assays above
